Experimental findings from PubChem BioAssay (NCI) are described below.

About 79,000 compounds went through this panel and 15% of them were active in at least one assay; those are over-represented in the sample as a whole. A number with no mark means an inactive call. Calls of active or inactive are those of the source. Cut-off read from the data, not from the text of the source: active = growth inhibition above about 70%; inactive = the rest.

Experiment [1] can be described thus: NCI Yeast Anticancer Drug Screen. Data for the rad50 strain (AID 155).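 Note: 0% = growth of vehicle-only cultures of the same strain.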 The note with it: S. cerevisiae rad50 strain growth inhibition, stronger effect = higher value. The gist of the method:
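Genetically altered yeast (DNA repair pathway); compound treatment; growth inhibition vs vehicle ctrl.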

Experiment [2] is described as follows: NCI Yeast Anticancer Drug Screen. Data for the mec2-1 strain (AID 157). The conditions noted are these: S. cerevisiae mec2-1 strain, stronger effect = higher value. In short, it runs like this:
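Using mec2-1 yeast: add compound, measure growth, express inhibition versus vehicle-treated cultures.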

Experiment [3] in a line: NCI Yeast Anticancer Drug Screen. Data for the sgs1 mgt1 strain (AID 161).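 Note: 0% = growth of cultures given vehicle only.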 The conditions noted are these: S. cerevisiae sgs1 mgt1 strain, stronger effect = higher value. The gist of the method: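 Yeast cells carrying a defined DNA-repair defect were exposed to test compounds. Growth inhibition was measured relative to vehicle-treated controls.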
Experiment [4] is described as follows: NCI Yeast Anticancer Drug Screen. Data for the cln2 rad14 strain (AID 165).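 Note: 0% = growth equal to vehicle treated cultures.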 The note with it: S. cerevisiae cln2 rad14 strain, stronger effect = higher value. In short, it runs like this:
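Yeast strain cln2 rad14, bearing defects in cell cycle control and DNA repair, serves as the test system; values reflect growth inhibition compared with vehicle.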

A short description of experiment [5]: NCI Yeast Anticancer Drug Screen. Data for the bub3 strain (AID 167). The conditions noted are these: S. cerevisiae bub3 mutant strain, stronger effect = higher value. The gist of the method: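 Yeast carrying a defined mutation is treated with each compound, and growth is compared with that of vehicle-exposed cells to give inhibition.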
A short description of experiment [6]: NCI Yeast Anticancer Drug Screen. Data for the mlh1 rad18 strain (AID 175). The conditions noted are these: S. cerevisiae mlh1 rad18 strain growth inhibition, stronger effect = higher value. In short, it runs like this: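 Steps: expose repair-defective yeast to compound; measure growth; express inhibition against vehicle-treated controls.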
Setting [7] is: at 5.0 µM (retest, dose inferred, filed as 0.5).
Where [8] appears, read: at 50.0 µM (retest, dose inferred, filed as 5.0).

With `Cn1cc(NC(=O)c2cc(NC(=O)CCCCCCCCCCC(=O)Nc3cc(C(=O)Nc4cc(C(=O)NCCC(=N)N)n(C)c4)n(C)c3)cn2C)cc1C(=O)NCCC(=N)N`, the growth inhibition in experiment [1] (setting [7]) is 92% (active); in experiment [1] (setting [8]) it was 98% (active); in experiment [1] (at 50.0 µM) it was 89.5% (active); in experiment [2] (setting [7]), 95% (active); in experiment [2] (setting [8]) it was 98% (active); in experiment [2] (at 50.0 µM), 92% (active). The growth inhibition in experiment [3] (setting [7]) is 95% (active); in experiment [3] (setting [8]), 99% (active); in experiment [3] (at 50.0 µM) it was 92% (active); in experiment [4] (setting [7]), 72% (active); in experiment [4] (setting [8]), 97% (active); in experiment [4] (at 50.0 µM), 91.4% (active). In addition, the growth inhibition in experiment [5] (setting [7]) was 96% (active); in experiment [5] (setting [8]) it was 98% (active); in experiment [5] (at 50.0 µM), 91% (active).

Take `CCCCCCCCCCCCCCCCCCOP(=O)([O-])OC1CC[N+](C)(C)CC1`: the growth inhibition was 93% (active) in experiment [1] (setting [7]); 99% (active) in experiment [1] (setting [8]); 90% (active) in experiment [1] (at 50.0 µM); 98% (active) in experiment [2] (setting [7]); 99% (active) in experiment [2] (setting [8]); 92.5% (active) in experiment [2] (at 50.0 µM). Also, the growth inhibition in experiment [3] (setting [7]) is 98% (active); in experiment [3] (setting [8]), 99% (active); in experiment [3] (at 50.0 µM), 91% (active); in experiment [4] (setting [7]) it was 96% (active); in experiment [4] (setting [8]), 99% (active); in experiment [4] (at 50.0 µM), 90.2% (active). For the same compound, the growth inhibition was 97% (active) in experiment [5] (setting [7]); 99% (active) in experiment [5] (setting [8]); 89% (active) in experiment [5] (at 50.0 µM); 97% (active) in experiment [6] (setting [7]); 99% (active) in experiment [6] (setting [8]); 92.5% (active) in experiment [6] (at 50.0 µM).

Regarding `N#CSc1cc(SC#N)c2ccccc2c1N`, the growth inhibition in experiment [1] (setting [7]) is 0%; in experiment [1] (setting [8]), -3%; in experiment [1] (at 50.0 µM), 70.2% (active); in experiment [2] (setting [7]) it was -2%; in experiment [2] (setting [8]) it was -12%; in experiment [2] (at 50.0 µM), 62.9%. The growth inhibition in experiment [3] (setting [7]) is 3%; in experiment [3] (setting [8]), -9%; in experiment [3] (at 50.0 µM), 57.9%; in experiment [4] (setting [7]), 1%; in experiment [4] (setting [8]), -27%; in experiment [4] (at 50.0 µM), -1.2%. The growth inhibition in experiment [5] (setting [7]) is 19%; in experiment [5] (setting [8]) it was 28%; in experiment [5] (at 50.0 µM), 81% (active).

As for `C/C(=N\NC(=S)NCc1ccccc1)c1nccnc1C`, the growth inhibition in experiment [1] (setting [7]) was 23%; in experiment [1] (setting [8]) it was 98% (active); in experiment [1] (at 50.0 µM), 90.9% (active); in experiment [2] (setting [7]) it was 19%; in experiment [2] (setting [8]), 99% (active); in experiment [2] (at 50.0 µM) it was 89% (active). Moreover, the growth inhibition in experiment [3] (setting [7]) is 35%; in experiment [3] (setting [8]), 99% (active); in experiment [3] (at 50.0 µM), 82.9% (active); in experiment [4] (setting [7]), 35%; in experiment [4] (setting [8]), 98% (active); in experiment [4] (at 50.0 µM) it was 85.9% (active). Further, the growth inhibition was 52% in experiment [5] (setting [7]); 99% (active) in experiment [5] (setting [8]); 83.3% (active) in experiment [5] (at 50.0 µM); 27% in experiment [6] (setting [7]); 98% (active) in experiment [6] (setting [8]); 91.7% (active) in experiment [6] (at 50.0 µM).

For `Cc1[nH]c2ccccc2c1/C=C1\C(=O)C2CCC1C2` (centres undefined), the growth inhibition in experiment [1] (setting [7]) was -7%; in experiment [1] (setting [8]), 75% (active); in experiment [1] (at 50.0 µM), 95.4% (active); in experiment [2] (setting [7]) it was -4%; in experiment [2] (setting [8]), 73% (active); in experiment [2] (at 50.0 µM), 34.6%. Also, the growth inhibition is -6% in experiment [3] (setting [7]); 92% (active) in experiment [3] (setting [8]); 71.3% (active) in experiment [3] (at 50.0 µM); -4% in experiment [4] (setting [7]); 38% in experiment [4] (setting [8]); 45.4% in experiment [4] (at 50.0 µM). The growth inhibition in experiment [5] (setting [7]) is -16%; in experiment [5] (setting [8]), 80% (active); in experiment [5] (at 50.0 µM), 39%; in experiment [6] (setting [7]), -14%; in experiment [6] (setting [8]), 80% (active); in experiment [6] (at 50.0 µM) it was 86.9% (active).

As for `O=[N+]([O-])c1ccc(NCc2ccccc2)c([N+](=O)[O-])c1`, the growth inhibition in experiment [1] (setting [7]) is -8%; in experiment [1] (setting [8]), 69%; in experiment [1] (at 50.0 µM), 14.6%; in experiment [2] (setting [7]) it was -16%; in experiment [2] (setting [8]) it was 55%; in experiment [2] (at 50.0 µM), 31.1%. Besides, the growth inhibition is 4% in experiment [3] (setting [7]); 72% (active) in experiment [3] (setting [8]); 60.6% in experiment [3] (at 50.0 µM); -10% in experiment [4] (setting [7]); 62% in experiment [4] (setting [8]); -166% in experiment [4] (at 50.0 µM). The growth inhibition in experiment [5] (setting [7]) is 19%; in experiment [5] (setting [8]) it was 86% (active); in experiment [5] (at 50.0 µM), 72.7% (active); in experiment [6] (setting [7]), -2%; in experiment [6] (setting [8]), 80% (active); in experiment [6] (at 50.0 µM), 68%.

With `Cc1cc2cc3c(c(C(=O)O)c2o1)C(=O)c1ccc2ccccc2c1C3`, the growth inhibition was 15% in experiment [1] (setting [7]); 99% (active) in experiment [1] (setting [8]); 98.2% (active) in experiment [1] (at 50.0 µM); 24% in experiment [2] (setting [7]); 99% (active) in experiment [2] (setting [8]); 99.5% (active) in experiment [2] (at 50.0 µM). For the same compound, the growth inhibition in experiment [3] (setting [7]) was 19%; in experiment [3] (setting [8]) it was 99% (active); in experiment [3] (at 50.0 µM) it was 99.5% (active); in experiment [4] (setting [7]) it was 14%; in experiment [4] (setting [8]), 99% (active); in experiment [4] (at 50.0 µM), 99.2% (active). The growth inhibition in experiment [5] (setting [7]) is 14%; in experiment [5] (setting [8]), 99% (active); in experiment [5] (at 50.0 µM) it was 99.6% (active); in experiment [6] (setting [7]), 20%; in experiment [6] (setting [8]), 99% (active); in experiment [6] (at 50.0 µM), 99.4% (active).

As to `COc1ccc(OC)c(C(Cc2ccnc3ccccc23)Cc2ccnc3ccccc23)c1`, the growth inhibition in experiment [1] (setting [7]) is 1%; in experiment [1] (setting [8]) it was 97% (active); in experiment [1] (at 50.0 µM), 99% (active); in experiment [2] (setting [7]), -14%; in experiment [2] (setting [8]), 97% (active); in experiment [2] (at 50.0 µM) it was 99.2% (active). Further, the growth inhibition in experiment [3] (setting [7]) is 3%; in experiment [3] (setting [8]), 99% (active); in experiment [3] (at 50.0 µM), 99% (active); in experiment [4] (setting [7]), 1%; in experiment [4] (setting [8]), 99% (active); in experiment [4] (at 50.0 µM), 98.6% (active). In addition, the growth inhibition in experiment [5] (setting [7]) is 10%; in experiment [5] (setting [8]), 98% (active); in experiment [5] (at 50.0 µM), 98.8% (active); in experiment [6] (setting [7]) it was -3%; in experiment [6] (setting [8]) it was 97% (active); in experiment [6] (at 50.0 µM), 98.8% (active).

For `CC1=C(/C=C/C(C)=N/NC(N)=S)C(C)(C)CCC1`, the growth inhibition in experiment [1] (setting [7]) was 24%; in experiment [1] (setting [8]), 87% (active); in experiment [1] (at 50.0 µM), 84.5% (active); in experiment [2] (setting [7]), 5%; in experiment [2] (setting [8]) it was 88% (active); in experiment [2] (at 50.0 µM), 80.5% (active). The growth inhibition was 22% in experiment [3] (setting [7]); 88% (active) in experiment [3] (setting [8]); 65.8% in experiment [3] (at 50.0 µM); 15% in experiment [4] (setting [7]); 85% (active) in experiment [4] (setting [8]); 76.9% (active) in experiment [4] (at 50.0 µM). Also, the growth inhibition in experiment [5] (setting [7]) was 16%; in experiment [5] (setting [8]) it was 86% (active); in experiment [5] (at 50.0 µM) it was 80.1% (active); in experiment [6] (setting [7]), 6%; in experiment [6] (setting [8]), 89% (active); in experiment [6] (at 50.0 µM) it was 85% (active).

For `Nc1ccc2nc3c(nc2c1)C(=O)c1ccccc1-3`, the growth inhibition in experiment [1] (setting [7]) is 47%; in experiment [1] (setting [8]) it was 93% (active); in experiment [1] (at 50.0 µM), 85.5% (active); in experiment [2] (setting [7]) it was 10%; in experiment [2] (setting [8]), 93% (active); in experiment [2] (at 50.0 µM) it was 86.5% (active). Further, the growth inhibition in experiment [3] (setting [7]) was 19%; in experiment [3] (setting [8]), 88% (active); in experiment [3] (at 50.0 µM), 85% (active); in experiment [4] (setting [7]) it was 32%; in experiment [4] (setting [8]), 90% (active); in experiment [4] (at 50.0 µM) it was 83% (active). In addition, the growth inhibition is 15% in experiment [5] (setting [7]); 94% (active) in experiment [5] (setting [8]); 87.6% (active) in experiment [5] (at 50.0 µM); 21% in experiment [6] (setting [7]); 93% (active) in experiment [6] (setting [8]); 89.5% (active) in experiment [6] (at 50.0 µM).
